# Many of the other results were omitted from the sample, so hits are more common in it than they were.
# CHX counter: Cycloheximide Counterscreen for Small Molecule Inhibitors of Shiga Toxin; cell reporter, cycloheximide protein synthesis inhibition counterscreen; max response, %; 12% of 300,000 active; AID 2314, 2010; in the data active = max response mostly above about 13%, no sharp cut-off; inactive = mostly below about 14%; also: read at 38.3 µM for the half of the compounds with a filed dose; 0% is about no effect
# LmPK inh: qHTS Assay for Inhibitors of Leishmania Mexicana Pyruvate Kinase (LmPK) | 0.37% of 290,000 active | purified LmPK, Kinase-Glo ATP luminescence, 1 h | Potency, µM (titrated, usually from 57.5 µM), inactives show top-dose activity change, negative = inhibition, actives largely listed as inhibitors | Q27686; also: potency is read from the fitted curve at half-maximal effect; % is scaled to controls: 0 for no effect and ±100 for the full control effect
#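 ATP generated from ADP (0.1 mM) and PEP (0.5 mM) by 0.1 nM LmPK over 1 h at room temperature (pH 7.2 imidazole buffer) was detected by coupled luciferase luminescence. Values were normalized to uninhibited and no-enzyme wells.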
# Shiga toxin inh: A qHTS for Small Molecule Inhibitors of Shiga Toxin; inhibition, % at 38.7 µM; Vero cells, Shiga toxin protein synthesis inhibition reporter; AID 2315, 2010; 9.2% of 290,000 active; in the data active = inhibition mostly above about 28%, no sharp cut-off; inactive = mostly below about 43%; also: 0% is about no effect
# FBPA Giardia inh: qHTS Assay for Inhibitors of Fructose-1,6-bisphosphate Aldolase from Giardia Lamblia | A8B2U2 | purified Giardia FBPA | Potency, µM (top dose mostly 59.6 µM), without a hit: top-dose activity, negative = inhibition, usual class: inhibitors | 0.71% of 290,000 active; also: potency is read from the fitted curve at half-maximal effect; % is scaled to controls: 0 for no effect and ±100 for the full control effect; nearly all actives have a fitted effect of over 55% in size
# Target sequence (A8B2U2 whole entry, looked up): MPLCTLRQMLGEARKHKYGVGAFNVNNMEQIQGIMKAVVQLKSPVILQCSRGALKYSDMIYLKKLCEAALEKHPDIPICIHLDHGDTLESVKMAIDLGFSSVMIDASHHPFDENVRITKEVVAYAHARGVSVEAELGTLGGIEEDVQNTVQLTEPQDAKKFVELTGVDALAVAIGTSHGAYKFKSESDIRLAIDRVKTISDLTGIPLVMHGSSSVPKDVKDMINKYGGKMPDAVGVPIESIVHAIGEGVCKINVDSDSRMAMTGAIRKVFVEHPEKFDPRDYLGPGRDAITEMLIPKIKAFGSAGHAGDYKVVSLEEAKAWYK
#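 Giardia FBPA (40 nM reagent) was preincubated 10 min at RT with compound (up to 57.5 uM final), then substrate plus GAPDH/TPI/NAD/arsenate coupling system with diaphorase/resazurin was added; resorufin fluorescence (525/598 nm) was read after 20 min.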
# TbPYK inhibitor: qHTS of Trypanosoma Brucei Inhibitors; pyruvate kinase (Trypanosoma brucei), Q57TT1; 0.12% of 410,000 active; TbPYK enzyme, Kinase-Glo Plus ATP luminescence, 45 min; Potency, µM (top dose mostly 76.8 µM), without a hit: top-dose activity, negative = inhibition, usual class: inhibitors; AID 624173, 2012; also: potency is read from the fitted curve at half-maximal effect; % is scaled to controls: 0 for no effect and ±100 for the full control effect; nearly all actives have a fitted effect of over 50% in size
#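 Readout: single end-point luminescence (Kinase-Glo Plus, 10 min). Reaction conditions were TbPYK/substrate plus 130 uM ADP, 45 min at RT, pH 7.2 TEA buffer. No-enzyme wells served as controls, and data were normalized before concentration-response fitting.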
# RE007 growth inh: qHTS Assay for Inhibitors of the HIV-1 protein Vpr; AID 651644, 2012; Potency, µM (titrated, usually from 92.2 µM), for inactives: at the highest dose activity change, negative = less growth, hits mostly inhibitors; S. pombe RE007 Vpr strain, BacTiter-Glo ATP luminescence, 24 h; 0.21% of 360,000 active; active = well fitted falling curve with a large enough effect; inconclusive = small, poorly fitted or top-dose-only effect; inactive = no such curve, though single readings can be large or run the other way; also: potency is read from the fitted curve at half-maximal effect; % is scaled to controls: 0 for no effect and ±100 for the full control effect; nearly all actives have a fitted effect of over 50% in size
#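 Fission yeast strain RE007, carrying one chromosomally integrated HIV-1 vpr copy, was seeded at OD 0.01 in PMG+AL medium with 23 nL pinned compound. After 24 h at 30 °C and 99% humidity, viability was read by BacTiter-Glo luminescence.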
# An asterisk follows results filed as active; ? = inconclusive; . = no result given; ! = not active in a repeat. Unless noted, calls follow the shape of the dose curve; as a rule, active = well fitted curve in the direction sought with a large enough effect; inconclusive = small, poorly fitted or top-dose-only effect, or another doubt; inactive = no such curve, though single readings can be large; an effect the other way counts as inactive or inconclusive.
SMILES,CHX counter,LmPK inh,Shiga toxin inh,FBPA Giardia inh,TbPYK inhibitor,RE007 growth inh
CCOC(=O)c1ccc(-c2ccc(/C=N/NC(=O)CN(c3ccccc3Br)S(C)(=O)=O)o2)cc1,35.7*,5.4%,55.9*,0.0%,-23.4%,.
COc1ccc(NC(=S)Nn2cnnc2)cc1OC,-2.1,0.0%,-10.7,?,-1.9%,-1.5%
O=C(/C=C/c1ccc(Br)cc1)c1ccc(NC2=NCCCS2)cc1,11.1,-4.2%,7.2,-11.1%,3.1%,-17.2%
Nc1nc(SCc2ccccc2)[nH]c(=O)c1-c1ccccc1,67.1*,-1.4%,120.5*,-7.8%,3.5%,11.7%
COC(=O)[C@@]1(Cc2ccccc2)[C@H]2c3cc(C(=O)N(C)C)n(CCO)c3C[C@H]2CN1C(=O)c1ccccc1,.,.,.,5.9%,.,.
COc1ccc(NC(=O)c2cc(-c3ccco3)on2)cc1,60.7*,13.1%,89.2*,5.6%,-10.7%,-0.6%
Cn1ncc(Br)c1C(=O)OCC(=O)Nc1nc(-c2ccccc2)cs1,18.7*,0.3%,30.7*,-5.3%,-0.6%,-14.2%
Cc1cccc(NC(=O)CN2C(=O)CSc3ccc(S(=O)(=O)N4CCCC4)cc32)c1C,.,.,.,.,-1.8%,.
CCCCCCOC(=O)c1ccc(OC(=O)c2cccnc2)cc1,32.2*,0.3%,58.1*,-4.2%,-4.0%,-3.4%
CCc1ccc(N2C(=O)NC(=O)/C(=C\C=C\c3ccco3)C2=O)cc1,21.9*,1.4%,17.5,-16.6%,-9.5%,23.4%
Cc1ccc(Nc2nc3ccccc3c3nncn23)cc1C,.,.,.,.,0.2%,.
O=C(Nc1cccc(C(=O)N2CCCCC2)c1)c1nsc2ccccc12,.,.,.,.,-6.4%,.
CCCOc1ccc(NC(=O)CC2C(=O)N(c3cccc(C)c3)C(=O)N2CCc2ccncc2)cc1 (stereo unspecified),.,.,.,.,2.6%,.
NC(N)=NCCC[C@H](NC(=O)CC1(CC(=O)N2CCN(C3c4ccccc4NC(=O)c4ccccc43)CC2)CCCC1)C(=O)NCCn1c(=O)n(-c2ccccc2)n(-c2ccccc2)c1=O (stereo partly specified),.,.,.,1.3%,.,.
N/C(Cc1ccc(Cl)cc1)=N\OC(=O)c1ccccc1,23.7*,3.1%,56.9,-1.7%,0.5%,?
CCCC(=O)Nc1nnc(-c2ccco2)s1,39.6*,-0.3%,57.7*,-7.1%,0.7%,7.8%
COc1cc(NS(=O)(=O)c2ccc(N/C=C\C(=O)c3ccc(F)cc3)cc2)nc(OC)n1,71.2*,0.7%,94.2*,8.2%,-8.8%,9.2%
O=S(=O)(c1ccccc1)c1nnn2c1nc(NCc1ccc(F)cc1)c1sccc12,.,.,.,.,4.5%,.
N#C/C(=C\C=C\c1ccccc1[N+](=O)[O-])c1nc(-c2ccc3c(c2)OCO3)cs1,-1.1,6.8%,-4.2,-2.6%,0.0%,-1.8%
COc1ccc(NC(=O)c2ccc3nccnc3c2)cc1,37.1*,-2.9%,87.8*,-13.2%,-1.9%,-2.5%
CCOc1ccc(CNC(=O)CCS(=O)(=O)c2cc3c4c(c2)CCN4C(=O)CC3)cc1OC,.,.,.,.,2.8%,.
c1coc(-c2ccnc(-c3ccncc3)n2)c1,11.4,-5.5%,15.2,0.7%,0.4%,-28.4%
Cc1ccc(-c2cc(C(=O)NCCN3CCOCC3)no2)cc1,15.1*,-0.9%,25.0*,-1.2%,-5.2%,-20.0%
Cc1ccc(CNC(=O)C(=O)NCC(c2cccnc2)N2CCN(c3ccccc3F)CC2)cc1 (stereo unspecified),.,.,.,.,-0.2%,.
CCOC(=O)c1cccc(NC(=O)c2ccc3c(c2)nnn3C2CCCC2)c1,.,.,.,.,-1.7%,.
SMILES,CHX counter,LmPK inh,Shiga toxin inh,FBPA Giardia inh,TbPYK inhibitor,RE007 growth inh
CCc1nnc(NC(=O)c2ccc(C)o2)s1,36.2*,-2.2%,44.0*,-12.7%,5.0%,3.0%
O=C(Nc1ccc(F)c(F)c1)c1ccc2c(c1)OCO2,94.2*,-22.4%,100.2*,-14.3%,-1.9%,-20.4%
Cc1nc2cnc(N(C)C)nc2n(CCC#N)c1=O,.,.,.,4.8%,.,.
Cc1nc2ccccn2c1C(=O)N/N=C/c1ccc(F)cc1,-2.4,3.2%,49.1,-2.9%,-1.1%,-13.4%
CC1(C)CC(=O)c2sc(NS(=O)(=O)c3ccc(Br)cc3)nc2C1,-3.5,1.0%,-10.5,8.7%,-14.3%,4.0%
CC(C)(C)NC(=S)N/N=C\c1ccc(-c2ccc([N+](=O)[O-])cc2)o1,37.4*,0.2%,73.0*,?,1.2%,-11.0%
CCCOc1cccc(C(=O)N/N=C/c2ccoc2)c1,31.5*,-11.9%,27.8,.,0.3%,11.3%
COc1ccc(C2=NC(c3ccccc3)CO2)cc1 (stereo unspecified),55.7*,-8.4%,96.4*,-3.5%,.,.
CN(C(=O)c1ccco1)c1nnc(C23CC4CC(CC(C4)C2)C3)s1,56.8*,1.7%,83.2*,-4.2%,-1.8%,4.6%
CC(C)=CCN1CCN(Cc2ccc(C)s2)CC1CCO (stereo unspecified),-2.7,-1.5%,-1.7,4.4%,0.3%,14.3%
CC(Oc1ccccc1)C(=O)Nc1nc2c(s1)C(=O)CC(C)(C)C2 (stereo unspecified),-2.3,-3.4%,-6.0,5.4%,3.9%,-3.8%
c1ccc2cc(OCc3nc4ccccc4[nH]3)ccc2c1,49.3*,-4.7%,107.9*,2.0%,2.3%,4.7%
CCOC(=O)c1[nH]c(C)c(C(=O)Nc2ccc3c(c2)OCCO3)c1C,48.0*,-0.5%,51.9*,-17.3%,-7.5%,15.2%
COc1cc(/C=C(\C#N)C(=O)Nc2ccccc2F)ccc1OCCN1CCOCC1,25.0*,-10.0%,13.5,.,0.2%,-10.5%
COc1cccc(N2CCN(C(=O)c3ccc4nc(N5CCC(C)CC5)sc4c3)CC2)c1,64.4*,10.9%,117.4*,-6.8%,3.8%,.
N#C/C(=C\c1ccc(OCc2ccccc2)cc1)C(=O)Nc1ccc(C(=O)O)cc1,25.8*,-3.2%,45.5*,1.5%,-0.1%,-18.2%
C=C(C)Cc1c(C)nc(-c2ccccc2)[nH]c1=O,18.0*,-1.9%,38.1*,3.3%,-4.9%,-18.3%
Cc1occc1C(=O)NCc1ccccc1,0.7,1.0%,30.4,.,-2.4%,-7.9%
Cc1ccc(-n2c(SCC(=O)Nc3ccc4c(c3)OCCO4)nc3c([nH]c4ccccc43)c2=O)cc1,.,.,.,.,3.6%,.
CCSc1nc2ccccc2n1CCOc1ccccc1,21.3*,-0.1%,47.9*,0.4%,1.7%,-15.4%
COc1ccc2cc(C#N)c(SCC(=O)N3CCCC3)nc2c1,2.8,2.4%,14.2,0.1%,3.4%,-14.9%
Cc1ccc(NC(=O)C(C)N=C2NS(=O)(=O)c3ccccc32)cc1F (stereo unspecified),28.7*,-0.9%,63.4*,5.3%,4.1%,-7.2%
CC(=O)N(C)c1ccc(NC(=O)C(Sc2ccccc2)c2ccccc2)cc1 (stereo unspecified),18.4*,5.5%,43.4*,2.8%,-5.4%,-5.2%
